# Laboratory results taken from PubChem BioAssay (NCI).
# Compounds without any hit were thinned out: in the full panel of roughly 83,000, 20% have a hit.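 The endpoint reported here, percent growth, reads 100 for growth as untreated, 0 for no net growth and -100 for all cells dead.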 Values without a mark were called inactive. Calls of active or inactive are those of the source. Rule for the calls: active = growth percent below 10; inactive = the rest.
# Legend:
# Assay in all cases: NCI-60 one-dose screen, 48 h (100 = growth as untreated, 0 = no growth, -100 = all killed)
# Settings in all cases: 10 µM unless noted
# SR leukemia = tested on: SR leukemia
# RPMI-8226 leukemia = tested on: RPMI-8226 leukemia
# OVCAR-8 ovarian = tested on: OVCAR-8 ovarian
# OVCAR-5 ovarian = tested on: OVCAR-5 ovarian
# OVCAR-4 ovarian = tested on: OVCAR-4 ovarian
# SK-OV-3 ovarian = tested on: SK-OV-3 ovarian
# IGROV1 ovarian = tested on: IGROV1 ovarian
# OVCAR-3 ovarian = tested on: OVCAR-3 ovarian
# HS 578T breast = tested on: HS 578T breast
# NCI/ADR-RES ovarian = tested on: NCI/ADR-RES ovarian
# T-47D breast = tested on: T-47D breast
# BT-549 breast = tested on: BT-549 breast
# MDA-MB-435 melanoma = tested on: MDA-MB-435 melanoma
# SW-620 colon = tested on: SW-620 colon
# MCF7 breast = tested on: MCF7 breast
# HCT-116 colon = tested on: HCT-116 colon
# HCC-2998 colon = tested on: HCC-2998 colon
# KM12 colon = tested on: KM12 colon
Structure (SMILES),growth (SR leukemia),growth (RPMI-8226 leukemia),growth (OVCAR-8 ovarian),growth (OVCAR-5 ovarian),growth (OVCAR-4 ovarian),growth (SK-OV-3 ovarian),growth (IGROV1 ovarian),growth (OVCAR-3 ovarian),growth (HS 578T breast),growth (NCI/ADR-RES ovarian),growth (T-47D breast),growth (BT-549 breast),growth (MDA-MB-435 melanoma),growth (SW-620 colon),growth (MCF7 breast),growth (HCT-116 colon),growth (HCC-2998 colon),growth (KM12 colon)
NS(=O)(=O)Oc1cccc(-c2nc3sccn3c2-c2ccccc2)c1,19.8%,44.1%,66.8%,95.2%,74.9%,76.7%,54.4%,39.1%,47%,48.1%,36.2%,54%,3.29% (active),35.5%,26.1%,23.5%,87.4%,48.4%
COc1ccc(N/N=C/c2ccc3c(c2)Sc2ccccc2N3C)cc1,42.2%,78.2%,65.9%,53.3%,60.7%,87.4%,55.8%,77.7%,95.1%,79.6%,51.9%,96.1%,17.6%,27.1%,32.3%,53.6%,85%,16.9%
COc1cccc(/C=C/C(=O)/C=C(/C=C/c2cccc(OC)c2OC)OB(F)F)c1OC,15.2%,23.6%,16.7%,64%,50.7%,97%,33.7%,10.8%,38.3%,19.6%,41.2%,48%,14.8%,16.4%,26.8%,8.38% (active),121%,86.5%
COC(=O)c1nc(-c2ccccc2)oc1S(=O)(=O)NCC(c1ccc(Cl)cc1)N1CCCCC1 (stereo unspecified),-3.58% (active),20%,57%,90.8%,89.3%,95.5%,56.5%,57.5%,100%,89%,52.1%,55.8%,72.1%,36.2%,34.7%,78%,117%,80.6%
Cn1cc(-c2ccc3occ(-c4cccc(-c5ccncc5)c4)c3n2)cn1,3.95% (active),0.0083% (active),7.42% (active),55.4%,36.5%,31.8%,15.7%,18.4%,-10.7% (active),4.84% (active),-6.42% (active),10.9%,-2.73% (active),17.8%,6.54% (active),10.4%,45%,12.4%
Cc1cc(N2CCOCC2)nc(N(CCCNc2ccnc3cc(Cl)ccc23)Cc2ccc3c(c2)OCO3)n1,-29.2% (active),-2.52% (active),-52.4% (active),22.7%,-37.9% (active),18.9%,4.36% (active),-88.6% (active),9.54% (active),-36.1% (active),-45.9% (active),-38.3% (active),-45.1% (active),-3.78% (active),3.11% (active),-76.9% (active),-58.2% (active),0.0851% (active)
Cn1cc(-c2nc(-c3c[nH]c4c(Cl)nccc34)cs2)c2ccccc21,73.7%,87.2%,91.1%,120%,86.4%,108%,105%,107%,108%,98%,87.1%,110%,96.4%,99.4%,44.7%,94.4%,94.5%,95.9%
CC(C)n1nc(-c2ccc3oc(N)nc3c2)c2c(N)ncnc21,9.35% (active),-6.46% (active),-17.5% (active),-9.99% (active),-32.2% (active),-32.6% (active),-27.3% (active),-6.08% (active),-35.8% (active),-20.6% (active),-36% (active),-23.9% (active),-13.5% (active),6.36% (active),-4.22% (active),7.89% (active),9.05% (active),-0.425% (active)
CCCCCCCCNc1ncnc2c1ncn2Cc1nnc2c3ccccc3c(Cl)nn12,16.7%,35.4%,30%,102%,42.9%,4.2% (active),31.4%,58%,54.3%,35.3%,26.5%,28%,46%,56.8%,41.4%,31.2%,76.3%,65.3%
O=C1C2C(c3cccs3)C=C(c3ccc(Cl)cc3)N2C(=S)N1c1ccccc1 (stereo unspecified),97.6%,99.3%,97.8%,96.5%,98.1%,109%,93.2%,104%,92.2%,103%,100%,92.4%,110%,102%,90.9%,101%,111%,104%
COc1ccc(S(=O)(=O)N(C)c2oc(-c3ccc(Cl)cc3)nc2C#N)cc1,29.3%,69.7%,96%,94.6%,76.4%,91.2%,77.7%,82.2%,64.9%,58.6%,74.5%,74.7%,-3.32% (active),43.3%,52.5%,72%,76.2%,56.6%
CN1CCN(Cn2nc(-c3cc(Cl)cc(Cl)c3Cl)oc2=S)CC1,70.4%,160%,96%,93.6%,92.8%,100%,97.8%,99.2%,91.2%,99%,98.9%,94.9%,88.9%,100%,97.5%,97.5%,105%,94.2%
Cn1cc(-c2csc(-c3cn(C)c4ccc(F)cc34)n2)c2cnccc21,-21.5% (active),-38.4% (active),5.3% (active),25.6%,11.3%,107%,-24.7% (active),-57.4% (active),-34.2% (active),24.7%,-44.1% (active),84%,-90.7% (active),-67.1% (active),-49.3% (active),-90.3% (active),-78.4% (active),0.588% (active)
O=C1/C(=C/c2ccccc2)COc2ccc(O)cc21,17.6%,-16.5% (active),95.9%,104%,99.5%,124%,105%,98.7%,107%,104%,80.7%,81.2%,68.4%,53.1%,23.7%,51.9%,101%,41.4%
C=CCn1c(SCC(=O)Nc2ccc(C(=O)/C=C/c3ccc(Cl)cc3)cc2)nnc1-c1ccc(Cl)c(Cl)c1,57%,-34.5% (active),75.6%,90.5%,86.7%,85.7%,76.4%,83.8%,90.8%,83.9%,76.6%,78%,37.9%,90.9%,19.7%,-71.5% (active),95.9%,85.2%
COC1=C(OC)C(=O)C(CCCCCCCCCCO)=C(C)C1=O,24%,76%,49.4%,103%,-13.7% (active),82.7%,57.7%,69%,92.6%,29.2%,19.3%,87.4%,-51% (active),103%,30.2%,52.9%,115%,67.5%
CCC(=C(c1ccc(OCCN(CC)CC)cc1)c1ccc(OCCN(CC)CC)cc1)c1ccc(Cl)cc1,-39.7% (active),-48.5% (active),-49.8% (active),-52.8% (active),-38.9% (active),55.4%,-78.6% (active),-72.2% (active),-44.3% (active),-33.1% (active),-55.4% (active),61.5%,-92% (active),-75.5% (active),-73.3% (active),-87.7% (active),-91% (active),-82.2% (active)
